Assay outcomes from PubChem.
This is one part of a sample in which hits are shown more often than they occur.
Pf apPOL block: Pf-apPOL DNA polymerase inhibition; actives 0.25% (n = 210,000); Recombinant Pf-apPOL, molecular beacon fluorescence, 1.5 h; AID 1794808; inhibition, % at 10 µM
mHTT CaM bind: disrupts binding of mutant huntingtin to calmodulin. actives 3.6% (n = 190,000). AlphaScreen His-mHTT/GST-CaM binding, luminescence. P42858. inhibition, % at 15 µM;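 also: 0% = both proteins with DMSO and 100% = one protein alone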
* = called active by the depositor. Rule as the data show it: active = inhibition above about 50%; inactive = the rest.

`Cc1nnc2ccc(-c3noc(Cc4ccccc4Cl)n3)cn12` gave Pf apPOL block 4 and mHTT CaM bind 0.
Screening CCC(=O)N1CCN(c2nc(C)nc(C)c2Cc2ccc(Cl)cc2Cl)CC1 returned Pf apPOL block 4 and mHTT CaM bind 52*.
For O=C1/C(=C/N(C(=O)c2ccco2)c2ccc([N+](=O)[O-])cc2)Sc2ccccc21 the results were Pf apPOL block 32 and mHTT CaM bind 19.
CC(=O)N1CCC2(CC1)N=C(c1cc(Cl)ccc1O)CC(c1ccc(C)cc1)N2 (stereo unspecified) was read as Pf apPOL block 6 and mHTT CaM bind 24.
Cc1ccnc(NC(c2ccncc2)c2ccc3ccc(C)nc3c2O)c1 (stereo unspecified) was read as Pf apPOL block -8 and mHTT CaM bind 90*.
`COc1ccc(OC)c(NC(=O)N2CCC3(CC2)Nc2ccccc2-n2cccc23)c1` gave Pf apPOL block 9 and mHTT CaM bind 54*.
`N#CC1=C(N)SC(N)=C(C#N)C1c1ccncc1` gave mHTT CaM bind 2.
`Cc1ccc(C2=NC3(CCN(CC(=O)NCc4ccc(Cl)cc4)CC3)NC2=O)cc1` gave Pf apPOL block 2 and mHTT CaM bind 42.
CC(=O)N1CCc2[nH]c3ccc(C(=O)N4CCN(Cc5ccc(C)cc5)CC4)cc3c2C1 was read as Pf apPOL block -3 and mHTT CaM bind 78*.
For Cc1cccn2c(=O)c3cc(C(=O)NCc4ccccc4)c(=N)n(CCc4ccccc4)c3nc12 the results were Pf apPOL block 9 and mHTT CaM bind 0.
Screening COc1ccc(C(=O)c2ccco2)cc1 returned Pf apPOL block 56* and mHTT CaM bind -5.
For O=S(=O)(N=C(NNC(=S)Nc1cccc(C(F)(F)F)c1)N1CCCC1)c1ccccc1 the results were Pf apPOL block -3.
CCCCC(=O)NC(c1ccc(N(CC)CC)cc1)c1ccc2cccnc2c1O (stereo unspecified) was read as Pf apPOL block -13 and mHTT CaM bind 98*.
For Cc1ccc(N(C)C(=O)C2CCN(c3ncnc4c3nc3n4CCCCC3)CC2)cc1C the results were Pf apPOL block -1 and mHTT CaM bind 56*.
c1ccc(-c2nnc3n2C2(CCCC2)Cc2ccccc2-3)cc1 was read as Pf apPOL block 3 and mHTT CaM bind -2.
Screening FC(F)(F)c1ccc(NCCc2ccccc2)c(NC(=S)Nc2cc(Cl)ccc2Cl)c1 returned Pf apPOL block -18.
Screening Cc1nc(C2CCCN2S(=O)(=O)Cc2ccccc2)n[nH]1 (stereo unspecified) returned Pf apPOL block -2 and mHTT CaM bind -4.
For Cc1nonc1OC(C)CNc1ccc([N+](=O)[O-])cc1[N+](=O)[O-] (stereo unspecified) the results were Pf apPOL block 5 and mHTT CaM bind 24.
Cc1nnc(NN=C(C(=O)O)C(=O)O)[nH]c1=O was read as mHTT CaM bind 14.
`O=C(Nc1ccc(Nc2ccccc2)cc1)c1ccccc1F` gave Pf apPOL block -2 and mHTT CaM bind 33.
CC(C)CC(=O)N1CCc2c(c(COCc3ccc(Cl)cc3)nn2C)C1 was read as Pf apPOL block -6 and mHTT CaM bind 63*.
CCOc1ccc(N=c2scc(-c3ccc(C)cc3)n2C)cc1 was read as Pf apPOL block -2 and mHTT CaM bind 8.
Screening O=C(c1ccc2c(c1)OCO2)N1CCC(CCOc2ccccc2)CC1 returned Pf apPOL block -8 and mHTT CaM bind 6.
Screening O=C(Cn1cnc2c(c1=O)CCCC2)Nc1ccc(Oc2ccccc2)cc1 returned Pf apPOL block -10 and mHTT CaM bind -7.
Screening CN(C)C1CN(Cc2ccc[nH]2)CCC1(O)c1ccccc1 (stereo unspecified) returned Pf apPOL block 2 and mHTT CaM bind 22.
`Cc1ccc(NC(=O)Cn2nc(N(C)C)c3ccccc3c2=O)c(Br)c1` gave Pf apPOL block 0 and mHTT CaM bind -6.
Screening CC12C=CC(C)(O1)C1C(=O)N(c3cc(C(F)(F)F)ccc3Cl)C(=O)C12 (stereo unspecified) returned Pf apPOL block -1 and mHTT CaM bind -2.
For COc1ccc(CNC(=O)Cn2nc3c(c2NC(=O)Cc2cccs2)CSC3)cc1 the results were Pf apPOL block 42 and mHTT CaM bind 66*.
For Cc1cc(C)nc(NS(=O)(=O)c2ccc(NC(=O)c3c(F)cccc3Cl)cc2)n1 the results were Pf apPOL block -2.
For Cc1ccccc1OCC1CNC(=O)O1 (stereo unspecified) the results were Pf apPOL block 10 and mHTT CaM bind 1.
For Brc1ccc(-c2csc(Nc3ccc4c(c3)OCO4)n2)cc1 the results were Pf apPOL block -4 and mHTT CaM bind 61*.
Screening CCN1C(=O)COc2ccc(-c3noc(-c4ccccc4)n3)cc21 returned Pf apPOL block -5 and mHTT CaM bind -4.
O=C1Cc2cc(NC(=O)c3c(F)cccc3Cl)ccc2N1 was read as Pf apPOL block -4 and mHTT CaM bind -13.
`CCCOc1ccc(C2Nc3ccc4ncccc4c3C3=C2C(=O)CCC3)cc1` (stereo unspecified) gave Pf apPOL block 0 and mHTT CaM bind 58*.
Screening Cn1c(SCC(=O)c2ccc(O)cc2)nnc1-c1ccco1 returned Pf apPOL block -3 and mHTT CaM bind -1.
Screening COCC(=O)Nc1cnc(N2CCCCC2)nc1 returned Pf apPOL block -3 and mHTT CaM bind 5.
Nc1ncnc(Sc2nc3ccccc3[nH]2)c1[N+](=O)[O-] was read as Pf apPOL block 3 and mHTT CaM bind 79*.
Screening Cc1ccc(C(=O)Nc2c3c(nn2C(C)(C)C)CS(=O)(=O)C3)cc1 returned Pf apPOL block 88* and mHTT CaM bind 3.
CC(=O)N1N=C(c2c(-c3ccccc3)c3cc(Cl)ccc3[nH]c2=O)CC1c1ccccc1Cl (stereo unspecified) was read as Pf apPOL block -2 and mHTT CaM bind 93*.
`COc1ccc(-c2cc3nc4c(c(=O)n3[nH]2)CN(C(=O)c2ccc(C)c(F)c2)CC4)cc1` gave Pf apPOL block 41 and mHTT CaM bind 80*.
`CCN1CCN(c2ncc3c(n2)CCN(Cc2cccc(Cl)c2)C3)CC1` gave Pf apPOL block 1 and mHTT CaM bind 78*.
Screening C=CCOc1ccccc1CNc1ccccc1F returned Pf apPOL block 3 and mHTT CaM bind -87.
COc1ccccc1[C@@H]1C(c2cccc(C)c2)=NN(c2ccc(Br)cc2)[C@H]1C(=O)N1CCOC1=O was read as Pf apPOL block -9 and mHTT CaM bind -16.
For O=C1OC(c2ccccc2)=C/C1=C1/c2ccccc2-c2ncccc21 the results were Pf apPOL block -1 and mHTT CaM bind 67*.
CC(=O)c1ccc(NC(=O)c2noc3c2CC(C)CC3)cc1 (stereo unspecified) was read as Pf apPOL block -5 and mHTT CaM bind -3.
`CN=C1S/C(=C/c2ccc(C)o2)C(=O)N1C` gave mHTT CaM bind -4.
`CC(=O)Nc1cc(C(=O)NCCN2CCCCC2)c2ccc(C)nc2c1` gave Pf apPOL block 24 and mHTT CaM bind 6.
